Test results from the supplement of paper PMC6953052.
Several values for one entry are separate records, joined by “and”; a condition that tells them apart may be missing. Identical values can stand only once. In all, about 1,700 compounds were measured (“fraction of GFP-LC3-positive cells (≥5 vesicles/cell)”: median about 0.058, highest 2% from about 0.59 on). What follows is part of a selection rich in the highest values, with near analogues and random picks from the rest.

System: CbCln3 +/+ GFP-LC3 cerebellar neuronal cells
Experiment: fraction of GFP-LC3-positive cells (≥5 vesicles/cell); higher = more autophagosome accumulation
Procedure, shortened: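 By pin transfer, ~50 nL of compound in DMSO went in duplicate into 384-well plates holding 2 × 10^3 wild-type or mutant CbCln3 cerebellar cells per well that stably express GFP-LC3, followed by 24 h at 33 °C. The final 30 min included Hoechst 33342 and LysoTracker Red, and then came 3.2% PFA fixation and 10× imaging of three fields per well. Each value gives the fraction of cells above a vesicle threshold, averaged across duplicates, with CellProfiler counting GFP-LC3 vesicles and out-of-focus images left out. The threshold is 5 or more vesicles per cell.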

SMILES | fraction of GFP-LC3-positive cells
N=C(N)N1CCc2ccccc2C1.N=C(N)N1CCc2ccccc2C1.O=S(=O)(O)O [Debrisoquin sulfate] | 0.0501
C/C=C(/C(=C/C)c1ccc(O)cc1)c1ccc(O)cc1 [Dienestrol] | 0.14
CCCCC/C=C/C/C=C/CCCCCCCCCCC(=O)O [12(Z), 15(Z)-Heneicosadienoic acid] | 0.0338
NC(CO)(CO)CO.O=C(c1ccccc1)c1ccc2n1CCC2C(=O)O (stereo unspecified) [Ketorolac tromethamine] | 0.0452
CC(C)(C)NCC(O)COc1cccc2c1CC(O)C(O)C2 (stereo unspecified) [Nadolol] | 0.0452
O=C(O)c1ccccc1Nc1ccccc1 | 0.0543
N#CC(=C(/N)Sc1ccccc1N)/C(C#N)=C(\N)Sc1ccccc1N | 0.0648 and 0.109
CO[C@H]1/C=C/O[C@@]2(C)Oc3c(C)c(O)c4c(O)c(c(/C=N/N5CCN(C)CC5)c(O)c4c3C2=O)NC(=O)/C(C)=C\C=C\[C@H](C)[C@H](O)[C@@H](C)[C@@H](O)[C@@H](C)[C@H](OC(C)=O)[C@@H]1C [Rifampicin] | 0.0415
C[C@]12CCC(=O)C=C1CC[C@@H]1[C@@H]2C(=O)C[C@@]2(C)[C@H]1CC[C@]2(O)C(=O)CO [Cortisone] | 0.0551
CCCCCCCC/C=C/CCCCCCCCCCC(=O)O [12(Z) Heneicosenoic acid] | 0.0354
CCC1(c2ccccc2)C(=O)NCNC1=O [Primidone] | 0.0329
CC(C)Cn1c(=O)n(C)c(=O)c2[nH]cnc21 | 0.0399
CN1C(C(=O)Nc2ccccn2)=C(O)c2ccccc2S1(=O)=O [piroxicam] | 0.0598
C[C@H](NCCc1ccc(O)cc1)[C@H](O)c1ccc(O)cc1.Cl [Ritodrine hydrochloride] | 0.0423
CO[C@H]1C[C@@H]2CC[C@@H](C)[C@@](O)(O2)C(=O)C(=O)N2CCCC[C@H]2C(=O)O[C@H]([C@H](C)C[C@@H]2CC[C@@H](O)[C@H](OC)C2)CC(=O)[C@H](C)/C=C(\C)[C@@H](O)[C@@H](OC)C(=O)[C@H](C)C[C@H](C)/C=C/C=C/C=C/1C | 0.0529
N#Cc1c(-c2ccccc2)no[n+]1[O-] [Furoxan] | 0.597
COc1cc(CNC(=O)CCCC/C=C/C(C)C)ccc1O [Capsaicin] | 0.0783
Cc1cccc(Nc2ccncc2S(=O)(=O)NC(=O)NC(C)C)c1 [Torsemide] | 0.0886
CC(/C=C/C(=O)NO)=C\[C@@H](C)C(=O)c1ccc(N(C)C)cc1 [trichostatin-A] | 0.799
CN(C)N=Nc1[nH]cnc1C(N)=O [Dacarbazine] | 0.0174
CC/C=C\C/C=C\C/C=C\C/C=C\C=C\C(O)CCCC(=O)O (racemic) | 0.07
